The target of test [1] is Nuclear receptor subfamily 1 group I member 3 (Homo sapiens) (UniProt Q14994). Nature of the test: qHTS assay to identify small molecule agonists of the constitutive androstane receptor (CAR) signaling pathway (AID 1224839). Note: series mostly up to about 92 µM; nearly all actives have a fitted effect of over 15% in size. The method in brief: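 A 15-concentration quantitative screen uses HepG2 cells co-transfected stably with human CAR and CYP2B6-2.2kb reporter. Treatment lasts 24 h with 0.75 uM PK11195 final present; ONE-Glo luminescence is the signal.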

The nature of test [2]: qHTS assay to identify small molecule antagonists of the estrogen related receptor signaling pathway with the pleiotropic PPARgamma coactivator (PGC) from Tox21 10K library - cell viability counter screen (AID 1224840; active = well fitted cell-killing curve with a large enough effect in the repeat runs, not every such curve was filed as active; note: nearly all actives have a fitted effect of over 40% in size). The method in brief: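 Cell viability is measured by CellTiter-Fluor fluorescence in PGC/ERR cells that receive compounds after a 6-hour attachment period and are then incubated 17.5 hours at 37 C.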
(Quantitative high-throughput screening tests each substance at several concentrations.)

Test [3] has as its target Thyrotropin receptor (Homo sapiens) (UniProt P16473). In words: qHTS assay to identify small molecule agonists of the thyroid stimulating hormone receptor (TSHR) signaling pathway (AID 1224843; calls by dose curve; note: nearly all actives have a fitted effect of over 45% in size). The method in brief: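 A cell-based cAMP HTRF format was run in TSHR-transfected HEK293 cells, 800 per well. Treatment: 30 min, room temperature. Detection: 1 h with labelled cAMP and anti-cAMP cryptate. Concentration-response over 15 points, three replicates.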

The nature of test [4]: qHTS assay to identify small molecule agonists of H2AX (AID 1224845; active = well fitted activation curve with a large enough effect in the signal ratio in the repeat runs, not every such curve was filed as active; the % refers to the signal ratio). The essentials:
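Phospho-H2AX Ser139 measured by HTRF (ex 320 nm; em 665 and 620 nm) after 24 hr antibody incubation. Compounds, 15 concentrations, 0.76% DMSO, were applied to CHO-K1 cells for 3hr at 37C before lysis.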

A short description of test [5]: qHTS assay to identify small molecule agonists of the hypoxia (HIF-1) signaling pathway (AID 1224846; active = well fitted activation curve with a large enough effect in the signal ratio in the repeat runs, not every such curve was filed as active; the % refers to the signal ratio). The essentials: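 Agonist mode reporter screen. ME-180 cells stably expressing bla under HRE control received test compounds in DMSO for 17 hrs (37C, 5% CO2), and beta-lactamase activity was then detected with the CCF4-AM FRET substrate.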
Test [6] in a line: qHTS assay to identify small molecule agonists of H2AX - cell viability counter screen (AID 1224847; calls by dose curve; note: top concentration of the series differs between compounds; nearly all actives have a fitted effect of over 30% in size). The method in brief: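 We seed wild-type CHO-K1 cells overnight, treat them for 3 hr at 37C with compounds in 15-concentration series, and quantify remaining viability by CellTiter-Glo luminescence.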
Test [7] in a line: qHTS RealTime-Glo MT Cell Viability Assay in HepG2 cells - 24 hour (AID 1224867). Note: nearly all actives have a fitted effect of over 50% in size. The method in brief: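 Cells + NanoLuc/prosubstrate dispensed (600 cells/well) → 5 h at 37 C/5% CO2 → compounds in DMSO transferred → 40 h incubation at 37 C, luminescence read at 0, 8, 16, 24, 32, 40 h.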
A short description of test [8]: qHTS RealTime-Glo MT Cell Viability Assay in HEK293 cells - 32 hour (AID 1224868). Note: top concentration of the series differs between compounds; nearly all actives have a fitted effect of over 50% in size. The method in brief: (§1)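 Tox21 10K qHTS, HEK293, 600 cells/well, RealTime-Glo reagent co-dispensed with cells; 5 h preincubation, compound by pintool, 37 C, luminescence at 0–40 h.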
Test [9] in a line: A CellTox Green Cytotoxicity Assay to monitor cytotoxicity in HEK293 cells - 0 hour (AID 1224869). Note: nearly all actives have a fitted effect of over 50% in size. The method in brief: (§2)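 Dead-cell fluorescence measured kinetically: asymmetric cyanine dye, HEK293, 600 cells/well, 5 h settle, 23 nL cpd/DMSO, 37 C, reads 0–40 h every 8 h.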
The nature of test [10]: qHTS RealTime-Glo MT Cell Viability Assay in HepG2 cells - 40 hour (AID 1224870). Note: nearly all actives have a fitted effect of over 50% in size. The essentials:
(§3)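 Real-time viability: cells seeded at 600 per well together with NanoLuc and cell-permeant prosubstrate, compounds added after 5 h incubation. Luminescence tracked at 0, 8, 16, 24, 32 and 40 h of exposure.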

Test [11] in a line: A CellTox Green Cytotoxicity Assay to monitor cytotoxicity in HEK293 cells - 40 hour (AID 1224871). Note: nearly all actives have a fitted effect of over 45% in size. Note: potency is the fitted concentration of half-maximal effect. The method in brief:
as §2

Test [12] in a line: qHTS RealTime-Glo MT Cell Viability Assay in HEK293 cells - 16 hour (AID 1224872). The essentials: as §1
A short description of test [13]: qHTS RealTime-Glo MT Cell Viability Assay in HepG2 cells - 8 hour (AID 1224873). Note: nearly all actives have a fitted effect of over 55% in size. The method in brief:
as §3

Test [14] in a line: qHTS RealTime-Glo MT Cell Viability Assay in HEK293 cells - 40 hour (AID 1224874). Note: nearly all actives have a fitted effect of over 50% in size. The following applies: RealTime-Glo luminescence; max response: stronger effect = lower value. The essentials: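 600 HEK293 cells per well, dispensed already mixed with RealTime-Glo MT reagents. Compound dosing came 5 h later. The same wells were read for luminescence at 0, 8, 16, 24, 32 and 40 h of exposure at 37 C.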

Test [15] is described as follows: A CellTox Green Cytotoxicity Assay to monitor cytotoxicity in HEK293 cells - 24 hour (AID 1224875). Note: series mostly up to about 77 µM; nearly all actives have a fitted effect of over 45% in size. The method in brief:
as §2

Test [16] is described as follows: qHTS assay to identify small molecule agonists of the hypoxia (HIF-1) signaling pathway - cell viability counter screen (AID 1224844; calls by dose curve; note: nearly all actives have a fitted effect of over 50% in size). The essentials: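 Viability counter screen: HRE-bla ME-180 cells plated 5 hrs before compound addition, treated 17 hrs at 37C and 5% CO2, then CellTiter-Glo added after the FRET reporter read; luminescence after 30 min.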

Unmarked numbers belong to inactive results. Inconclusive results are not listed. Calls of active or inactive are those of the source. Unless noted, calls come from the whole dose curve; as a rule, active = well fitted curve in the direction sought with a large enough effect in the repeat runs; inconclusive = weak or mixed curves; inactive = no such curve, though single readings can be large; an effect the other way counts as inactive or inconclusive. Positions of bridges follow the written chain, without caps; N, C: chain ends. Non-standard residues stand in square brackets, D forms with d. Residues, ends and D or L forms follow the SMILES beside them. hArg = N=C(N)NCCCC[C@H](N)C(=O)O; Mpa = O=C(O)CCS
% is set by controls: 0 for no effect and ±100 for the full control effect.

Chain of Thyrotropin receptor (Homo sapiens) (P16473 whole entry, looked up): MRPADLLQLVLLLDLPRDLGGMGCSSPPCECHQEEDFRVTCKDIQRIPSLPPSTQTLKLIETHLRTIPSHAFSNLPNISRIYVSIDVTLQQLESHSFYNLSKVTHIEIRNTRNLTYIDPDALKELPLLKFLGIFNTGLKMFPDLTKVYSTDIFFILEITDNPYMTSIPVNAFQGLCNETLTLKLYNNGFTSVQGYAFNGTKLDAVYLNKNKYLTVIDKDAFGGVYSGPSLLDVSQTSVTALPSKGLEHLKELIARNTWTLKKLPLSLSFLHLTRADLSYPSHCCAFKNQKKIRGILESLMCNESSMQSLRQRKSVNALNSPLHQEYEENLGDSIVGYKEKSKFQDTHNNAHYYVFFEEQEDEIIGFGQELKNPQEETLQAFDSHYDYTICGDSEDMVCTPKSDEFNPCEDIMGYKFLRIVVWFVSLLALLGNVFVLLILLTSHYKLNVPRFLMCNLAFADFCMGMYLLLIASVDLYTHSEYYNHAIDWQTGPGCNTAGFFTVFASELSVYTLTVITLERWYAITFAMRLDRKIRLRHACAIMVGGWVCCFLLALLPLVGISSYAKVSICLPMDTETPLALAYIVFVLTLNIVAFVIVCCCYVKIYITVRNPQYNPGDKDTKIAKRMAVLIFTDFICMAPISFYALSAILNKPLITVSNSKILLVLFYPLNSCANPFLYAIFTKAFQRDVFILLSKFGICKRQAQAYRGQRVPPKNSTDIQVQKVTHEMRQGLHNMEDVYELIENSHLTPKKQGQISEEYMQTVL
Chain of Nuclear receptor subfamily 1 group I member 3 (Homo sapiens) (Q14994 whole entry, looked up): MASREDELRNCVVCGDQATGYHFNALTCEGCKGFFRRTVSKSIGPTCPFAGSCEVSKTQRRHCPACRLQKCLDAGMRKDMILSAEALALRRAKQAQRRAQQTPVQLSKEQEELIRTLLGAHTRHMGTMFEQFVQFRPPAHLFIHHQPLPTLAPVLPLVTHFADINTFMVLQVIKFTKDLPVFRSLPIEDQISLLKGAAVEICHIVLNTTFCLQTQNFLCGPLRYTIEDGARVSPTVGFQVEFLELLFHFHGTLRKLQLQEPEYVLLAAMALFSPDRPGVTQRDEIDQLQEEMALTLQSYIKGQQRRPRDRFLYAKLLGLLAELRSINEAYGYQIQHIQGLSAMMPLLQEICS

`CN(C)C(C)(C)CO`: the Potency result in test [1], in test [8], in [9], in [11], in test [12] and in test [15] was “inactive” in each case. The outcome in test [2], in test [3], in [4], in test [5], in [6] and in [7] was inactive. Also, the molecule was called inactive in test [10] and in [13]. Moreover, the max response in [14] was 1.89%.
`CCOC(=O)CC1(C)OCC(C)O1` (stereo unspecified): the Potency entry in [1], in test [8], in [9], in [11] and in test [12] was “inactive” in each case. Also, the molecule was classed as inactive in test [2], in test [3], in test [4], in test [5], in test [6] and in test [7]. For the same molecule, the molecule was called inactive in test [10]. Besides, the max response in test [14] is 1.97%.
For `CC(=O)C1C(=O)C=C(C)OC1=O` (stereo unspecified), the Potency entry in [1], in [8], in test [9], in [11], in test [12] and in [15] was “inactive” throughout. Also, the molecule was classed as inactive in test [2], in test [3], in test [16], in [5], in test [6] and in test [7]. Besides, the call in [10] was inactive. Further, the max response in test [14] was 1.99%.
Turning to `O=C1c2ccccc2C(=O)c2cc(Cl)ccc21`, the activation is 8.38% [at 8.39 µM] in test [1] and -6.72% [at 8.39 µM] in test [3]. Besides, in test [2], the viability change, negative = cytotoxic is 5.77% [at 8.39 µM]. Also, the activity change, negative = cytotoxicity in test [16] was 10.7% [at 6.97 µM]; in test [12], 4.83% [at 6.97 µM]. Moreover, the activation (H2AX phosphorylation) in test [4] is 2.59% [at 14 µM]. Besides, the activity change, negative = cytotoxic in test [8] is -1.41% [at 6.97 µM]; in test [10], -4.67% [at 6.97 µM]. Moreover, the cytotoxicity in [9] is -6.57% [at 6.97 µM]. In test [11], the cytotoxicity increase was -5.31% [at 6.97 µM]. In addition, the max response in test [14] was 3.12%. In addition, the activity change in [15] is -1.14% [at 6.97 µM, stronger effect = higher value].
In the case of `CC(S)C(C)S` (stereo unspecified), the Potency result in [1], in [8], in test [9], in [11] and in test [12] was “inactive” each time. Moreover, the molecule was classed as inactive in [2], in test [3], in test [16], in [5], in [7] and in test [10]. In addition, the max response in test [14] is 7.38%.
Take `CCC(C)OC(C)CC` (stereo unspecified): the Potency result in [1], in test [8], in [9], in test [11], in test [12] and in [15] was “inactive” throughout. For the same molecule, the molecule was classed as inactive in test [2], in test [3], in test [16], in test [4] and in test [10]. For the same molecule, in test [14], the max response is -6.97%.
As to `CCN1CCCC1CN` (stereo unspecified), the Potency result in test [1], in test [8], in [9], in test [11], in test [12] and in [15] was “inactive” each time. Further, the molecule was classed as inactive in [2], in test [3], in test [16], in [5], in [6] and in test [7]. Besides, the call in test [10] and in test [13] was inactive. For the same molecule, the max response in [14] is 9.62%.
On to `NCc1ccc(S(N)(=O)=O)cc1`, for which the Potency entry in test [1], in test [8], in test [9], in [11], in test [12] and in [15] was “inactive” in each case. Moreover, the outcome in [2], in [3], in test [16], in test [6], in test [10] and in [13] was inactive. The max response in test [14] is 4.4%.
In the case of `NC(=O)[C@@H]1CSSCCC(=O)N[C@@H](CCCCN=C(N)N)C(=O)NCC(=O)N[C@@H](CC(=O)O)C(=O)N[C@@H](Cc2c[nH]c3ccccc23)C(=O)N2CCC[C@H]2C(=O)N1` ([Mpa][hArg]GDWPC-NH2; disulfide 1-7), the Potency entry in [1], in test [8], in test [9], in [11], in test [12] and in test [15] was “inactive” throughout. Besides, the call in test [2], in test [3], in [16], in [5], in test [6] and in [7] was inactive. In addition, the result in test [10] and in test [13] was inactive. In [14], the max response was 0%.
Turning to `O=C(O)CSCC(=O)NC1CCSC1=O` (stereo unspecified), the Potency entry in test [1], in test [8], in test [9], in test [11], in test [12] and in [15] was “inactive” in each case. For the same molecule, the outcome in test [2], in [3], in test [16], in [5], in [6] and in test [10] was inactive. Also, the max response in [14] was -1.55%.
In the case of `O=C1OCCO1`, the Potency result in test [1], in test [8], in test [9], in [12] and in test [15] was “inactive” each time. Also, the call in test [2], in test [3], in [16], in test [5], in test [6] and in test [7] was inactive. Moreover, the outcome in test [10] and in test [13] was inactive. The Potency in [11] was 291 nM (active). For the same molecule, the max response in test [14] is 1.36%.
With `CCCCCCCCCOC(=O)c1ccccc1C(=O)OCCCCCCCCC`, the Potency entry in test [1], in test [8], in test [9], in test [11], in [12] and in test [15] was “inactive” in each case. Further, the molecule was classed as inactive in test [2], in [3], in test [4], in [5], in test [6] and in [7]. Besides, the call in [10] and in test [13] was inactive. In addition, the max response in test [14] was 2.9%.
For `O=C(O)CNC(=O)CNC(=O)CNC(=O)CSC(=O)c1ccccc1`, the Potency entry in test [1], in [8], in [9], in [11], in test [12] and in [15] was “inactive” each time. The molecule was called inactive in [2], in test [3], in test [16], in test [5], in test [6] and in test [7]. For the same molecule, the call in test [10] and in test [13] was inactive. Moreover, the max response in test [14] was 6.64%.
`CCC(=O)Oc1ccc2c(c1)CC[C@@H]1[C@@H]2CC[C@@]2(C)[C@H]1C[C@@H](OC(=O)CC)[C@@H]2OC(=O)CC`: the Potency entry in test [1], in [8], in [9], in [11], in test [12] and in test [15] was “inactive” in each case. Besides, the call in test [2], in [3], in [4], in test [5], in test [6] and in test [7] was inactive. The outcome in test [10] and in [13] was inactive. In test [14], the max response is -0.818%.
`CCCCCCCCCCCCCCC(=O)NC(CO)CCCCCCCCCCCCCC` (stereo unspecified): the Potency entry in [1], in test [8], in test [9], in test [11] and in test [12] was “inactive” throughout. The call in test [2], in [3], in [16], in [5], in [6] and in [7] was inactive. For the same molecule, the molecule was called inactive in [10] and in test [13]. Moreover, the max response in test [14] was 5.76%.
`O=C1CCC(=O)N1Cl`: the Potency result in test [1], in [8], in [11], in [12] and in test [15] was “inactive” throughout. The molecule was classed as inactive in test [2], in test [3], in test [16], in [5], in test [6] and in test [7]. Also, the outcome in [10] was inactive. Also, the max response in [14] was 7.58%.

The values above are taken from PubChem BioAssay (Tox21).
